Test results reported in PubChem BioAssay AID1159580 (chemical genetic matrix, 2015).
“And” between values parts separate entries of the source, which are not always exact repeats. Equal entries are not always repeated. Screen size: about 5,500 compounds; about 2,000 (36%) were called active. Roughly 18% stayed inconclusive and do not appear here. Rule as the data show it: active = normalized growth mostly below about 0.91 (no sharp cut-off); inconclusive = no clear call, values can overlap the other calls; inactive = mostly above about 0.92. Some of the results follow.

Test: chemical genetic growth profiling, strain panel (AID 1159580);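 also: tested at 20 µM; growth read once vehicle control cultures reached saturation at 30 °C; 1 = growth at the plate median or of vehicle wells; lower values mean less growth of the strain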
Details: S. cerevisiae deletion strains, growth OD

Measured: normalized growth

NCCSSCCN
inactive: locus YAL013W, strain DEP1, hits give low values 1.01 | locus YAL021C, strain ccr4, hits give low values 0.998 | locus YAL026C, strain drs2, hits give low values 0.999 | locus YAL030W, strain snc1, hits give low values 0.994 | locus YAL040C, strain CLN3, hits give low values 1.02 | locus YBL061C, strain skt5, hits give low values 0.997 | locus YBR009C, strain hhf1, hits give low values 0.992 | locus YBR021W, strain FUR4, hits give low values 1.01 | locus YBR023C, strain chs3, hits give low values 0.991 | locus YBR171W, strain sec66, hits give low values 0.988 | locus YBR229C, strain ROT2, hits give low values 1 | locus YBR231C, strain swc5, hits give low values 0.994 | locus YBR279W, strain paf1, hits give low values 0.996 | locus YCL011C, strain gbp2, hits give low values 1 | locus YCL016C, strain dcc1, hits give low values 1 | locus YCL029C, strain bik1, hits give low values 1.03 | locus YCL061C, strain MRC1 (second series), hits give low values 1 | locus YCL069W, strain vba3, hits give low values 0.997 | locus YCR088W, strain abp1, hits give low values 0.991 | locus YDL005C, strain med2, hits give low values 0.988 | locus YDL035C, strain GPR1, hits give low values 1.01 | locus YDL040C, strain nat1, hits give low values 0.996 | locus YDL074C, strain BRE1, hits give low values 1.03 | locus YDL101C, strain DUN1, hits give low values 1.03 | locus YDL134C, strain PPH21, hits give low values 1.01 | locus YDL185W, strain tfp1, hits give low values 1 | locus YDL192W, strain arf1, hits give low values 1 | locus YDR001C, strain nth1, hits give low values 0.992 | locus YDR069C, strain doa4, hits give low values 0.983 | locus YDR101C, strain arx1, hits give low values 1.01 | locus YDR137W, strain rgp1, hits give low values 1.03 | locus YDR150W, strain NUM1, hits give low values 1.01 | locus YDR159W, strain sac3, hits give low values 1.01 | locus YDR162C, strain NBP2, hits give low values 1.01 | locus YDR195W, strain ref2 0.975 | locus YDR297W, strain sur2, hits give low values 1 | locus YDR318W, strain mcm21, hits give low values 1.01 | locus YDR334W, strain swr1, hits give low values 0.996 | locus YDR335W, strain msn5, hits give low values 0.991 | locus YDR388W, hits give low values 1.01 | locus YDR392W, strain spt3, hits give low values 1.01 | locus YDR502C, strain sam2, hits give low values 0.996 | locus YEL003W, strain gim4, hits give low values 0.994 | locus YEL037C, strain rad23, hits give low values 1 | locus YEL061C, strain CIN8 (second series), hits give low values 0.989 | locus YEL061C, strain CIN8, hits give low values 1 | locus YER002W, strain NOP16, hits give low values 1.02 | locus YER015W, strain faa2, hits give low values 1 | locus YER016W, strain bim1, hits give low values 0.992 | locus YER110C, hits give low values 1.01 | locus YER111C, strain swi4, hits give low values 0.989 | locus YER155C, strain BEM2 (second series), hits give low values 0.952 | locus YER155C, strain BEM2, hits give low values 1.01 | locus YER167W, strain BCK2, hits give low values 0.997 | locus YFR010W, strain ubp6, hits give low values 0.994 | locus YGL078C, strain dbp3, hits give low values 1 | locus YGL086W, strain mad1, hits give low values 0.985 | locus YGL167C, strain pmr1, hits give low values 0.993 | locus YGL173C, strain kem1, hits give low values 0.99 | locus YGL227W, strain vid30, hits give low values 0.99 | locus YGL240W, strain doc1, hits give low values 0.978 | locus YGL248W, strain PDE1, hits give low values 1 | locus YGL253W, strain hxk2, hits give low values 0.995 | locus YGR078C, strain PAC10, hits give low values 1.02 and 1 | locus YGR135W, strain pre9, hits give low values 0.997 | locus YGR229C, strain SMI1, hits give low values 0.982 | locus YGR252W, strain gcn5, hits give low values 0.918 | locus YHR013C, strain ard1, hits give low values 0.996 | locus YHR027C, strain rpn1, hits give low values 0.997 | locus YHR030C, strain SLT2, hits give low values 1 and 1.05 | locus YHR079C, strain IRE1 (second series), hits give low values 1.02 | locus YHR079C, strain IRE1, hits give low values 1.05 | locus YHR094C, strain hxt1, hits give low values 1.01 | locus YHR129C, strain ARP1, hits give low values 1.02 | locus YHR142W, strain chs7, hits give low values 1.01 | locus YHR200W, strain rpn10, hits give low values 1.01 | locus YIL066C, strain RNR3, hits give low values 1.02 | locus YIL073C, strain SPO22, hits give low values 1.02 | locus YIL125W, strain kgd1, hits give low values 0.996 | locus YIR030C, strain dcg1, hits give low values 1.01 | locus YJL092W, strain hpr5, hits give low values 1 | locus YJL095W, strain BCK1 (second series), hits give low values 0.989 | locus YJL095W, strain BCK1, hits give low values 1.04 and 1.06 | locus YJL115W, strain asf1, hits give low values 0.988 | locus YJL129C, strain trk1, hits give low values 0.986 | locus YJL134W, strain LCB3, hits give low values 1 | locus YJL154C, strain vps35, hits give low values 0.993 | locus YJL164C, strain tpk1, hits give low values 1.01 | locus YJL166W, strain qcr8, hits give low values 0.989 | locus YJL168C, strain set2, hits give low values 1.01 | locus YJL187C, strain SWE1 (second series), hits give low values 1.03 | locus YJL187C, strain SWE1, hits give low values 0.993 | locus YJR043C, strain POL32, hits give low values 1.03 | locus YJR066W, strain TOR1, hits give low values 0.918 | locus YJR075W, strain HOC1, hits give low values 1.01
